By inhibition is commonly meant the relative decrease from the control value, in per cent.

In assay [1] the target is Sphingosine kinase 1 (Homo sapiens) (UniProt Q9NYA1). Particulars: at 1 µM.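 Note: mean SPHK1 inhibition value reported from the GSK PKIS kinase panel screen.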
Assay [2] concerns the target T1, Sphingosine kinase 2 (Homo sapiens) (UniProt Q9NRA0).
T1 sequence (whole entry): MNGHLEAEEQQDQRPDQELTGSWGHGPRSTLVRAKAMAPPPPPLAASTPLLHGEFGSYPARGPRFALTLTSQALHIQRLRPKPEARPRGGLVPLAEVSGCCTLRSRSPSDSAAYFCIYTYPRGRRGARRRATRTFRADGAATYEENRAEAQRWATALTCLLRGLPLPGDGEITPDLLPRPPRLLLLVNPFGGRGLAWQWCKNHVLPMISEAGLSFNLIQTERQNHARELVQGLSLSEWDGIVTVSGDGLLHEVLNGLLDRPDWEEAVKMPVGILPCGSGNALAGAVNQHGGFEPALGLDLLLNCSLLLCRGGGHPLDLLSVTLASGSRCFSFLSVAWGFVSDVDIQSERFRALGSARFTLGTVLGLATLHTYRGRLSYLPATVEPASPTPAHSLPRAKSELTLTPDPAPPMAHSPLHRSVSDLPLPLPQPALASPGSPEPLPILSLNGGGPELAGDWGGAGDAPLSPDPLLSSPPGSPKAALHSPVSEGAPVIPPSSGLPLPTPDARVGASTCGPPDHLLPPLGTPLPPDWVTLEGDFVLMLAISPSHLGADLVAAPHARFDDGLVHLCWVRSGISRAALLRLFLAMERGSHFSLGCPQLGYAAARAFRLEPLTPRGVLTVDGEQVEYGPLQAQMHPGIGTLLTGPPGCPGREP
As to conditions: at 0.1 µM.

In assay [3] the target is T1, Sphingosine kinase 2 (Homo sapiens). Particulars: at 1 µM.
In assay [4] the target is Casein kinase II subunit alpha (Homo sapiens) (UniProt P68400). Particulars: at 0.1 µM.
Assay [5] has the same target. Particulars: at 1 µM.
Assay [6] concerns the target T2, Inhibitor of nuclear factor kappa-B kinase subunit alpha (Homo sapiens) (UniProt O15111).
T2 sequence (whole entry): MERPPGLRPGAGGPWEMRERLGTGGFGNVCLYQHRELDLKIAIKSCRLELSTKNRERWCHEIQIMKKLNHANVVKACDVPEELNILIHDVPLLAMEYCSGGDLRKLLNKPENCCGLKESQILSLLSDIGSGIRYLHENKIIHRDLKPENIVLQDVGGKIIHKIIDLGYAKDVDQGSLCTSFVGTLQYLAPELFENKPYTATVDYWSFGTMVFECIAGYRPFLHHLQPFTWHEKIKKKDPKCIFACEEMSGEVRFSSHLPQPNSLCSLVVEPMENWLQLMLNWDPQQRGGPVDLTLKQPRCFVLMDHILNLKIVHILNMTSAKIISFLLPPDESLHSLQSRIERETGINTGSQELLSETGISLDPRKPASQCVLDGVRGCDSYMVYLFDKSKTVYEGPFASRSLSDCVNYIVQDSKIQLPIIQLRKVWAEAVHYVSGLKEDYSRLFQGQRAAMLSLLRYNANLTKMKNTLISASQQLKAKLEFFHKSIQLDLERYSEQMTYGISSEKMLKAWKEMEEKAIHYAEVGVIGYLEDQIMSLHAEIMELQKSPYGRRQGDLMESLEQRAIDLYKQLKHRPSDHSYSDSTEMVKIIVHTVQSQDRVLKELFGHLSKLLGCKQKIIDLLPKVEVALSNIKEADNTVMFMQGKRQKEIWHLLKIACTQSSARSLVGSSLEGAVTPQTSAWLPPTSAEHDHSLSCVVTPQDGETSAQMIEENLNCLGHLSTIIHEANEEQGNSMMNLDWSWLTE
Particulars: at 0.1 µM.

In assay [7] the target is T2, Inhibitor of nuclear factor kappa-B kinase subunit alpha (Homo sapiens). Particulars: at 1 µM.
Assay [8] concerns the target T3, Inhibitor of nuclear factor kappa-B kinase subunit beta (Homo sapiens) (UniProt O14920).
T3 sequence (whole entry): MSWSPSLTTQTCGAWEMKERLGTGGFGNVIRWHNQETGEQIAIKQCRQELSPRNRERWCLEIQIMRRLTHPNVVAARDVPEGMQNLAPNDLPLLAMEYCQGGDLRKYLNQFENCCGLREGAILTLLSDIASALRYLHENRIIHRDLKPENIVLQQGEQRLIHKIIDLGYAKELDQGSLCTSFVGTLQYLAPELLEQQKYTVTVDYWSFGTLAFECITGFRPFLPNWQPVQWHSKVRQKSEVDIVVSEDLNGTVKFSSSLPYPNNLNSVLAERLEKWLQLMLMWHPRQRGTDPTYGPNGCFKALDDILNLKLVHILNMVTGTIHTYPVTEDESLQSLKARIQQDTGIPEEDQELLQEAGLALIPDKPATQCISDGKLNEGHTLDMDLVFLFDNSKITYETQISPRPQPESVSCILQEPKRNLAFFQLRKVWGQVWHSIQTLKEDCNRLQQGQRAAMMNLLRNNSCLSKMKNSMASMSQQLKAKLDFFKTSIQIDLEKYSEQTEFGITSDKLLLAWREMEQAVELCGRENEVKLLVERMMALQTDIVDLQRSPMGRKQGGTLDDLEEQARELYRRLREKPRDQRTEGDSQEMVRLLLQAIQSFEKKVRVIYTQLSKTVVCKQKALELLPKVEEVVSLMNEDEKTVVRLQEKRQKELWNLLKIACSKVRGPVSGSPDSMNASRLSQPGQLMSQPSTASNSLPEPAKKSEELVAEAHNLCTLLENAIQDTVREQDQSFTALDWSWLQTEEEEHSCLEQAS
As to conditions: at 0.1 µM.

The target of assay [9] is T3, Inhibitor of nuclear factor kappa-B kinase subunit beta (Homo sapiens). Particulars: at 1 µM.
Assay [10] addresses T4, Inhibitor of nuclear factor kappa-B kinase subunit epsilon (Homo sapiens) (UniProt Q14164).
T4 sequence (whole entry): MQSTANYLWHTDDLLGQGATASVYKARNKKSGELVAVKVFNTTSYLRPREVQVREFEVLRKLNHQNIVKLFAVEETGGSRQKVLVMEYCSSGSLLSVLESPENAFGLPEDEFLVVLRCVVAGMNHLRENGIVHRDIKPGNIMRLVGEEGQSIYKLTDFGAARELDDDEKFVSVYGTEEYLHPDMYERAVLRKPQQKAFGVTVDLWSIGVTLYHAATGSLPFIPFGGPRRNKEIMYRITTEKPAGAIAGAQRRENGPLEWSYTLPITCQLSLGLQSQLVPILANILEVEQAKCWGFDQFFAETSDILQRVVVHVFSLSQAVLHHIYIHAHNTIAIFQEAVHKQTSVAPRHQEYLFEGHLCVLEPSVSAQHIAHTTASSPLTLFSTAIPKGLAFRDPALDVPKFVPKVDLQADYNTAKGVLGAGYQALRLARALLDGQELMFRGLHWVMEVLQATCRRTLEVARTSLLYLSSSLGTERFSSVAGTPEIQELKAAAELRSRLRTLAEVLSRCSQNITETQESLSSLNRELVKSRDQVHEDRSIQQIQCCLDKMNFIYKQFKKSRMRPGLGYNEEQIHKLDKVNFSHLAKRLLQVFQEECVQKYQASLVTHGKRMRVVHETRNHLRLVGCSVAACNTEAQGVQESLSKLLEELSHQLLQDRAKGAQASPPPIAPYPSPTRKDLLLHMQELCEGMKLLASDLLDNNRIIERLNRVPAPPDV
As to conditions: at 0.1 µM.

Assay [11] addresses T4, Inhibitor of nuclear factor kappa-B kinase subunit epsilon (Homo sapiens). As to conditions: at 1 µM.
Assay [12] deals with T5, Serine/threonine-protein kinase Nek1 (Homo sapiens) (UniProt Q96PY6).
T5 sequence (whole entry): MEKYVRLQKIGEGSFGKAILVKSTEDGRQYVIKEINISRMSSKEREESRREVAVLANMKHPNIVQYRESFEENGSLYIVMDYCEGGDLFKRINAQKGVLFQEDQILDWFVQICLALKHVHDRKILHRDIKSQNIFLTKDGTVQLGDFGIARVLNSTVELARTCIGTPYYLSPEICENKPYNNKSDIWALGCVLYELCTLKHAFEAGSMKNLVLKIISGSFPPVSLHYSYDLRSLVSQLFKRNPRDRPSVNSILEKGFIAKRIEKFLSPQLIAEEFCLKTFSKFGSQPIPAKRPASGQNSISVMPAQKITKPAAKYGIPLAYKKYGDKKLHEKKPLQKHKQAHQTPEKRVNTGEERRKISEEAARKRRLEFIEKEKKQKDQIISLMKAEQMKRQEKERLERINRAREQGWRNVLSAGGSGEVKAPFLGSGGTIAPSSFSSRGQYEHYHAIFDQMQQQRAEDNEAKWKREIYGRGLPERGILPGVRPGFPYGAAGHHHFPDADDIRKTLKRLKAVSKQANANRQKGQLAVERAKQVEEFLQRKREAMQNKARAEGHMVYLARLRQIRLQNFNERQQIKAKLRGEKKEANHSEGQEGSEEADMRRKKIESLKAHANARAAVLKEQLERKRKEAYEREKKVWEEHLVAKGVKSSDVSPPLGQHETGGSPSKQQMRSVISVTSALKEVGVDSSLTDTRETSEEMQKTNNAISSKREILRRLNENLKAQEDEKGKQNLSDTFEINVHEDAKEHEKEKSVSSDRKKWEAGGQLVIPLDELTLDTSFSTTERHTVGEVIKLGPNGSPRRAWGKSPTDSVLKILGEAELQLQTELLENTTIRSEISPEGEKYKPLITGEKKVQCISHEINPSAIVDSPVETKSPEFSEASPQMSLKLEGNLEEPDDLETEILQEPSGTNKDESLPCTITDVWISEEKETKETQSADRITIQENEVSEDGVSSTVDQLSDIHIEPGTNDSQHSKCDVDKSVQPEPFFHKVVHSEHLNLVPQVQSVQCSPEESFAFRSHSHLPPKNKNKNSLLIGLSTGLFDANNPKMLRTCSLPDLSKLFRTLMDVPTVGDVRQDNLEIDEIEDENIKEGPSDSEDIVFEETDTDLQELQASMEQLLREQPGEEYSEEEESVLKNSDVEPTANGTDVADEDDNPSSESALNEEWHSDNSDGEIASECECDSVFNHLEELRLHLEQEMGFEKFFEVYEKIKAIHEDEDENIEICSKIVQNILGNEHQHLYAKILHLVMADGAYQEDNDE
As to conditions: at 0.1 µM.

Assay [13] has as its target T5, Serine/threonine-protein kinase Nek1 (Homo sapiens). As to conditions: at 1 µM.
Assay [14] has as its target T6, Serine/threonine-protein kinase Nek2 (Homo sapiens) (UniProt P51955).
T6 sequence (whole entry): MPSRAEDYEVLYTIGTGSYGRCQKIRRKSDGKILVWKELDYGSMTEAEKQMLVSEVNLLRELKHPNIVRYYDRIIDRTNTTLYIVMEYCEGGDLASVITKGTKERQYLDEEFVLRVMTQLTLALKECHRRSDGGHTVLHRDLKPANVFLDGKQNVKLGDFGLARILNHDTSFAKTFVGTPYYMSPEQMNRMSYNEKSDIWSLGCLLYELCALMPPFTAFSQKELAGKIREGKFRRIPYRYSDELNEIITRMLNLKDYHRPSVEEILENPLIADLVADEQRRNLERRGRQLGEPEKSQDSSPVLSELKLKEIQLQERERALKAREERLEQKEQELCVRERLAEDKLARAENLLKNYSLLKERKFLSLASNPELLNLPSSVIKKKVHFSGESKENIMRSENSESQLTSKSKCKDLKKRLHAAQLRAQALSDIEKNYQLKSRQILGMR
As to conditions: at 0.1 µM.

In assay [15] the target is T6, Serine/threonine-protein kinase Nek2 (Homo sapiens). Particulars: at 1 µM.
Assay [16] deals with Serine/threonine-protein kinase Nek6 (Homo sapiens) (UniProt Q9HC98). As to conditions: at 0.1 µM.
For assay [17] the target is unchanged. As to conditions: at 1 µM.
Assay [18] has as its target Serine/threonine-protein kinase Nek7 (Homo sapiens) (UniProt Q8TDX7). Particulars: at 0.1 µM.
For assay [19] the target is unchanged. Particulars: at 1 µM.
Assay [20] deals with T7, Serine/threonine-protein kinase Nek9 (Homo sapiens) (UniProt Q8TD19).
T7 sequence (whole entry): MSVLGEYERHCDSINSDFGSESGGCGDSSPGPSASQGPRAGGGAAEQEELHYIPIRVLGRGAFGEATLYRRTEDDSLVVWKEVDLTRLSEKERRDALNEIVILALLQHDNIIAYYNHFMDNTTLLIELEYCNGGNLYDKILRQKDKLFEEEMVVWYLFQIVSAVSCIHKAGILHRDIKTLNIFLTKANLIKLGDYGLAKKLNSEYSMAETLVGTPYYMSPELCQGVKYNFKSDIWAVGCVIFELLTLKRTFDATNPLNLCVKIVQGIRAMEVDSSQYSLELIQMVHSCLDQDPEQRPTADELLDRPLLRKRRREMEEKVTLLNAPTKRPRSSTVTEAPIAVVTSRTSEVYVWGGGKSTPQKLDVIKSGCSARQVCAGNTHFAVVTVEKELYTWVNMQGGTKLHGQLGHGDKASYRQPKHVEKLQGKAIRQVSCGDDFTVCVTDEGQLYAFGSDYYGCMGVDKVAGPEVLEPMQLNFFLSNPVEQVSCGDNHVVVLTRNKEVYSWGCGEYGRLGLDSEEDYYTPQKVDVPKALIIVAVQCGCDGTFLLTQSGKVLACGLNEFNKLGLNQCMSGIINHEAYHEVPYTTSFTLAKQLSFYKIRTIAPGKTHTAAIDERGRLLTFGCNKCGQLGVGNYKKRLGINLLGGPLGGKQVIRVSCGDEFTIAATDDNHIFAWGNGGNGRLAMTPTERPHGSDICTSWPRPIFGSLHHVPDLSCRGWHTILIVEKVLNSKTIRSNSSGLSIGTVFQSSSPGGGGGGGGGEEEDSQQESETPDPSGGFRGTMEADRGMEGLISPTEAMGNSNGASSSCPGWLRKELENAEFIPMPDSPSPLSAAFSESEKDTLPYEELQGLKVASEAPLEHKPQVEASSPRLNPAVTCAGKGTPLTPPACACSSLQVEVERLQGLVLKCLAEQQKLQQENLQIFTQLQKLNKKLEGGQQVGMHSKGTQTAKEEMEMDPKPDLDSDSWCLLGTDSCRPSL
As to conditions: at 0.1 µM.

Casein kinase II subunit alpha (Homo sapiens), sequence (P68400 whole entry, looked up): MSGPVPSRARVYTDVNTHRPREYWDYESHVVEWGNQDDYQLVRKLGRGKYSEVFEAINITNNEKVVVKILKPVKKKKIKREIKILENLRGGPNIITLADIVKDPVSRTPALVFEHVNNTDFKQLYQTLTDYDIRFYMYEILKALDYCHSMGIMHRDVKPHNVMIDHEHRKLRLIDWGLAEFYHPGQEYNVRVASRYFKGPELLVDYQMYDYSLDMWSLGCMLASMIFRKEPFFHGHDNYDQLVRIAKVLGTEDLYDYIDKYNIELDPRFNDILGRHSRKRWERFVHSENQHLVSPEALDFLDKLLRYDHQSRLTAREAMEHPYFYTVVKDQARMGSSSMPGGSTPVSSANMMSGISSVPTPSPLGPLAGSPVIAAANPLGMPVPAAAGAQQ
Serine/threonine-protein kinase Nek6 (Homo sapiens), sequence (Q9HC98 whole entry): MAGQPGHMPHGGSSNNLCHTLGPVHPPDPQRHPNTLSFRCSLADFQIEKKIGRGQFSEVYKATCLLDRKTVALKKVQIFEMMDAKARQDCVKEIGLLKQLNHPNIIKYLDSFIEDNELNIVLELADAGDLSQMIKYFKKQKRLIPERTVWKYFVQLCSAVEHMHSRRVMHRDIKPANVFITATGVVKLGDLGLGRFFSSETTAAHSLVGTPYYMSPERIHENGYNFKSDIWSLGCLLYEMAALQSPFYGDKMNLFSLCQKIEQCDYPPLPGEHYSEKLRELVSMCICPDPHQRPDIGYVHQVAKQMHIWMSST
Serine/threonine-protein kinase Nek7 (Homo sapiens), sequence (Q8TDX7 whole entry, looked up): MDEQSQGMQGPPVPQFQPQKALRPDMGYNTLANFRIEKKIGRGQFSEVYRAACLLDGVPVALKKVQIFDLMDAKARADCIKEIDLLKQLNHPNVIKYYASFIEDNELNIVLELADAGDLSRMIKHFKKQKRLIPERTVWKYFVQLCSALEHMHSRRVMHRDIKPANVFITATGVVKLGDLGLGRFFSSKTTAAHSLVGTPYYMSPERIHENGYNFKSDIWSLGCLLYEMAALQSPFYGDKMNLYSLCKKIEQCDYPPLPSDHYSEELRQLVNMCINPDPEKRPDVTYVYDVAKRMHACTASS
Sphingosine kinase 1 (Homo sapiens), sequence (Q9NYA1 whole entry): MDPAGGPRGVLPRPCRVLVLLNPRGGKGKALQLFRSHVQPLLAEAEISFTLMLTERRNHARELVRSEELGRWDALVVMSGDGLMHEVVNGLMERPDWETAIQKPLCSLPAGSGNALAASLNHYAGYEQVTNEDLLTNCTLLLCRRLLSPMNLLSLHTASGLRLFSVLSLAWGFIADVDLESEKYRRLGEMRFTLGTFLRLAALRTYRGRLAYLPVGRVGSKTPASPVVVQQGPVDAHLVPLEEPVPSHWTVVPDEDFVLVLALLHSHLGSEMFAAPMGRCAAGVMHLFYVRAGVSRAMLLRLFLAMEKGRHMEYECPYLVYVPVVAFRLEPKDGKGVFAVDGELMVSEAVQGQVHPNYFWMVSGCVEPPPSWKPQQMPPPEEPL

As for `CS(=O)(=O)CCNCc1ccc(-c2ccc3ncnc(Nc4ccc(OCc5ccccc5)c(C(F)(F)F)c4)c3c2)o1`, the inhibition in assay [1] is 3.88%; in assay [2], -1.22%; in assay [3], 0.8%; in assay [4], 10.8%; in [5], 4.64%; in assay [6], 5.21%. For the same compound, the inhibition in assay [7] turned out to be 0.84%; in assay [8], 9.46%; in assay [9], 10.4%; in [10], 6.52%; in assay [11], 5.28%; in assay [12], 1.71%. Also, the inhibition in [13] is 1.9%; in assay [14], 4.27%; in [15] it was 5.33%; in assay [16], 0.91%; in assay [17], -0.61%; in [18], 2.28%. The inhibition turned out to be 4.17% in [19] and 7.54% in assay [20].

These data come from ChEMBL document CHEMBL1961873, “Compounds: GSK PKIS; Assays: Nanosyn kinase panel” (2012).
